Data reported in PubChem BioAssay (NCI).
Values joined by “and” are separate entries in the source; they are usually repeats but may differ in a detail not shown here. Equal entries are not always repeated. This is part of a sample that, as a whole, favours compounds with a hit. Of some 83,000 tested, about 20% had one in any assay.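 Step 1: grow cells in 96-well plates. Step 2: add test compound at a single concentration. Step 3: incubate 48 h. Step 4: record percent growth.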 Active and inactive are the calls of the source. Rule for the calls: active = growth percent below 10; inactive = the rest.

What was measured:
Assay in all cases: NCI-60 one-dose screen, 48 h (100 = growth as untreated, 0 = no growth, -100 = all killed)
Conditions in all cases: 10 µM unless noted
HCT-15 colon = test system: HCT-15 colon
HT29 colon = test system: HT29 colon
SNB-75 CNS = test system: SNB-75 CNS
SNB-19 CNS = test system: SNB-19 CNS
U251 CNS = test system: U251 CNS
PC-3 prostate = test system: PC-3 prostate
SK-MEL-5 melanoma = test system: SK-MEL-5 melanoma
UACC-62 melanoma = test system: UACC-62 melanoma
LOX IMVI melanoma = test system: LOX IMVI melanoma
SK-MEL-28 melanoma = test system: SK-MEL-28 melanoma

SMILES	growth (HCT-15 colon)	growth (HT29 colon)	growth (SNB-75 CNS)	growth (SNB-19 CNS)	growth (U251 CNS)	growth (PC-3 prostate)	growth (SK-MEL-5 melanoma)	growth (UACC-62 melanoma)	growth (LOX IMVI melanoma)	growth (SK-MEL-28 melanoma)
COc1ccc(C2c3[nH]c4ccc(Cl)cc4c3CCN2c2oc(CO)nc2C#N)cc1 (stereo not given)	22.2% (inactive)	22.9% (inactive)	46.5% (inactive)	51.9% (inactive)	38.9% (inactive)	41.3% (inactive)	29.7% (inactive)	39.3% (inactive)	24.2% (inactive)	60.1% (inactive)
O=C(NNc1nc2cc(F)cc(F)c2n2cccc12)c1cccnn1	27.9% (inactive)	30.2% (inactive)	24.5% (inactive)	21.6% (inactive)	15.3% (inactive)	30.7% (inactive)	-31.3% (active)	9.53% (active)	6.98% (active)	23.9% (inactive)
CC[C@]12C=CCN3CC[C@]4(C(=C(C(=O)OC)C1)Nc1cc5c(cc14)[C@@H]1[C@H](O5)[C@@H](O)[C@@]4(CC)CC(C(=O)OC)=C5Nc6cc(O)ccc6[C@@]56CCN1C46)C32 (stereo not given in full)	-44.6% (active)	4.53% (active)	-2.38% (active)	23.4% (inactive)	8.74% (active)	20.8% (inactive)	-41.5% (active)	19% (inactive)	-83.8% (active)	17.4% (inactive)
C/C=C/CC(C)C(O)[C@H](NC(=O)[C@@H]1CCCN1C(=O)[C@](C)(CC)NC(=O)CCCCCCCCC)C(=O)N[C@@](C)(CC)C(=O)N[C@@H](CCC(N)=O)C(=O)N[C@H](CCC(N)=O)C(=O)NC(C)(C)C(=O)NC(C)(C)C(=O)N[C@@H](CCC(N)=O)C(=O)N[C@H](CC(C)C)C(=O)N[C@H](CO)CC(C)C (stereo not given in full)	76.9% (inactive) and -9.08% (active)	89.8% (inactive) and -25% (active)	13.1% (inactive) and -93.4% (active)	65.8% (inactive) and -98.1% (active)	61.2% (inactive) and -77.9% (active)	69.8% (inactive) and -63.6% (active)	7.02% (active) and -81.2% (active)	73.8% (inactive) and -86.4% (active)	40.1% (inactive) and -86.6% (active)	-42.7% (active) and -100% (active)
O=C(NCCNc1cc(-c2cn(-c3ccccc3)nc2-c2cccc(O)c2)ccn1)Nc1cc(C(F)(F)F)cc(C(F)(F)F)c1	100% (inactive)	95.7% (inactive)	75.4% (inactive)	97% (inactive)	86.8% (inactive)	80.7% (inactive)	96.8% (inactive)	94.1% (inactive)	88% (inactive)	96.9% (inactive)
Cc1ccc2c(n1)C(=O)C(Cl)=C(Nc1ccc(C(F)(F)F)cc1)C2=O	-58.6% (active)	96.8% (inactive)	115% (inactive)	97.5% (inactive)	91.5% (inactive)	72.4% (inactive)	95.3% (inactive)	96.6% (inactive)	-57.1% (active)	51% (inactive)
Cc1ccc(N2CCN(C3=C(Cl)C(=O)c4ncccc4C3=O)CC2)cc1	21% (inactive)	106% (inactive)	99.1% (inactive)	70.3% (inactive)	72.4% (inactive)	63.3% (inactive)	90.4% (inactive)	29.2% (inactive)	-32.6% (active)	80.9% (inactive)
Cc1cc(=O)oc2cc(OCCCOc3ccc(/C=C/C(=O)Nc4ccc(Br)cc4)cc3)ccc12	82.3% (inactive)	90.8% (inactive)	115% (inactive)	86.9% (inactive)	97.8% (inactive)	81.8% (inactive)	85% (inactive)	94.5% (inactive)	67.9% (inactive)	86.6% (inactive)
Cc1[nH]c(C(=O)Nc2ccccc2OCc2cccc(C(=O)NCCN)c2)cc1Cl	106% (inactive)	69.4% (inactive)	74.4% (inactive)	85.8% (inactive)	53.3% (inactive)	96.5% (inactive)	99.3% (inactive)	68.4% (inactive)	35.6% (inactive)	37.6% (inactive)
COC(=O)c1ccc(NC2=C(Cl)C(=O)C(C)=C(C)C2=O)cc1	40% (inactive)	63.3% (inactive)	64.5% (inactive)	53.5% (inactive)	59.4% (inactive)	36.6% (inactive)	44.6% (inactive)	5.89% (active)	24.7% (inactive)	75.9% (inactive)
Oc1[nH]c2ccc(Cl)cc2c1N=Nc1nc(N=Nc2c(O)[nH]c3ccc(Cl)cc23)nc(N2CCOCC2)n1	91.6% (inactive)	91.1% (inactive)	-0.671% (active)	-9.43% (active)	3.81% (active)	56.1% (inactive)	46.1% (inactive)	51.6% (inactive)	23.2% (inactive)	55% (inactive)
COc1ccccc1Cn1cc(C#N)c(N)c1C(=O)c1ccc(Br)cc1	86.6% (inactive)	107% (inactive)	81.1% (inactive)	84.9% (inactive)	102% (inactive)	96.8% (inactive)	96.7% (inactive)	69.7% (inactive)	94.6% (inactive)	100% (inactive)
C=C(C)[C@@H]1CC[C@]2(C(=O)O)CC[C@]3(C)[C@H](CC[C@@H]4[C@@]5(C)C/C(=C/c6ccccn6)C(=O)C(C)(C)[C@@H]5CC[C@]43C)[C@@H]12	18.9% (inactive)	40.8% (inactive)	61.1% (inactive)	50.3% (inactive)	27.9% (inactive)	28.4% (inactive)	31.8% (inactive)	40.1% (inactive)	34.6% (inactive)	64% (inactive)
O=C1C(SCc2ccccc2)=C(Cl)CN1c1ccccc1	95.8% (inactive)	106% (inactive)	92.2% (inactive)	96.2% (inactive)	101% (inactive)	109% (inactive)	99.4% (inactive)	93.1% (inactive)	42.8% (inactive)	98.9% (inactive)
CCN(CC)CCOc1ccc(C(=C(C)Cc2ccc(OC)cc2)c2ccc(OCCN(CC)CC)cc2)cc1	7.13% (active)	-4.07% (active)	76.5% (inactive)	74.4% (inactive)	9.54% (active)	66.2% (inactive)	31.1% (inactive)	-37.6% (active)	-80.7% (active)	-82% (active)
O=C(COc1ccc(/C=C2\C(=O)Nc3ccc(F)cc32)cc1)Nc1ccccc1	99.1% (inactive)	107% (inactive)	94.7% (inactive)	93.3% (inactive)	94.4% (inactive)	94.9% (inactive)	100% (inactive)	88.1% (inactive)	79.6% (inactive)	106% (inactive)
COC(=O)N1CCN(CCNCc2ccc(NC(=O)c3ccc(C)c(C#Cc4cnc5cccnn45)c3)cc2C(F)(F)F)CC1	6.88% (active)	17.3% (inactive)	17.4% (inactive)	59.6% (inactive)	36.2% (inactive)	25.5% (inactive)	-75.2% (active)	39.3% (inactive)	-79.5% (active)	12% (inactive)
Cc1ccc2c(n1)C(=O)C(Cl)=C(Nc1cccc(C)c1C)C2=O	9.66% (active)	87.6% (inactive)	61.2% (inactive)	13.3% (inactive)	-7.55% (active)	12.4% (inactive)	-66.1% (active)	0.0061% (active)	-21.1% (active)	6.66% (active)
O=C(Nc1ccc(N=Cc2c(O)[nH]c3ccccc23)cc1)Nc1ccc(S(=O)(=O)Nc2ncccn2)cc1	97.4% (inactive)	104% (inactive)	99% (inactive)	101% (inactive)	103% (inactive)	94.1% (inactive)	100% (inactive)	103% (inactive)	101% (inactive)	120% (inactive)
O=C1/C(=C/C=C/c2ccco2)SC(=S)N1Cc1ccccc1	65% (inactive)	110% (inactive)	84.7% (inactive)	89.2% (inactive)	92.3% (inactive)	101% (inactive)	98.8% (inactive)	82.1% (inactive)	96.4% (inactive)	101% (inactive)
Cn1c(SCC(=O)c2ccc(Br)cc2)nc2ccccc2c1=O	99.5% (inactive)	101% (inactive)	94.3% (inactive)	100% (inactive)	103% (inactive)	96.5% (inactive)	92.5% (inactive)	77.5% (inactive)	95.9% (inactive)	97.3% (inactive)
NC(=O)c1ncn2c(=O)n(CCF)nnc12	80.4% (inactive)	57.4% (inactive)	50.6% (inactive)	96.1% (inactive)	93.7% (inactive)	71.6% (inactive)	92.5% (inactive)	49.6% (inactive)	26.1% (inactive)	87% (inactive)
CC1CC(=O)C2=C(C1)Nc1ccc(Br)cc1CC2c1c[nH]c2ccc(Br)cc12 (stereo not given)	27.1% (inactive)	11.1% (inactive)	-7.47% (active)	54.7% (inactive)	53.1% (inactive)	31.3% (inactive)	66.1% (inactive)	42.1% (inactive)	34.9% (inactive)	57.2% (inactive)
CNCCN(C)c1ccc(Nc2cc(NC3CC3)n3ncc(C#N)c3n2)cc1NC(C)=O	9.77% (active)	16.4% (inactive)	-24.3% (active)	10.1% (inactive)	5.12% (active)	10.7% (inactive)	-1.54% (active)	-24.9% (active)	-25.7% (active)	13% (inactive)
O=C(CSc1nc2ccccc2c(=O)n1-c1ccc(S(=O)(=O)Nc2ccc(Cl)nn2)cc1)Nc1ccc(S(=O)(=O)Nc2ccc(Cl)nn2)cc1	100% (inactive)	106% (inactive)	96.1% (inactive)	101% (inactive)	102% (inactive)	100% (inactive)	97.2% (inactive)	94% (inactive)	90.4% (inactive)	106% (inactive)
